Out of some 5,500 compounds screened, about 2,000 (36%) were called active. Roughly 18% stayed inconclusive and do not appear here. Cut-off read from the data, not from the text of the source: active = normalized growth mostly below about 0.91 (no sharp cut-off); inconclusive = no clear call, values can overlap the other calls; inactive = mostly above about 0.92. The list shows a part of the results.
Experiment: chemical genetic growth profiling, strain panel (AID 1159580);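 note: tested at 20 µM; growth read once vehicle control cultures reached saturation at 30 °C; 1 = growth at the plate median or of vehicle wells; lower values mean less growth of the strain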
Settings: growth OD
[1] = S. cerevisiae deletion strains, locus YAL013W, strain DEP1, active compounds read low
[2] = S. cerevisiae deletion strains, locus YGR078C, strain PAC10, active compounds read low
[3] = S. cerevisiae deletion strains, locus YMR307W, strain GAS1, active compounds read low
[4] = S. cerevisiae deletion strains, locus YNL153C, strain GIM3, active compounds read low
[5] = S. cerevisiae deletion strains, locus YNL322C, strain KRE1, active compounds read low
[6] = S. cerevisiae deletion strains, locus YBR229C, strain ROT2, active compounds read low
[7] = S. cerevisiae deletion strains, locus YCL061C, strain MRC1, active compounds read low
[8] = S. cerevisiae deletion strains, locus YDL101C, strain DUN1, active compounds read low
[9] = S. cerevisiae deletion strains, locus YDR150W, strain NUM1, active compounds read low
[10] = S. cerevisiae deletion strains, locus YEL061C, strain CIN8, active compounds read low
[11] = S. cerevisiae deletion strains, locus YHR030C, strain SLT2, active compounds read low
[12] = S. cerevisiae deletion strains, locus YHR087W, strain rtc3, active compounds read low
[13] = S. cerevisiae deletion strains, locus YJR043C, strain POL32, active compounds read low
[14] = S. cerevisiae deletion strains, locus YJR075W, strain HOC1, active compounds read low
[15] = S. cerevisiae deletion strains, locus YKL190W, strain CNB1, active compounds read low
[16] = S. cerevisiae deletion strains, locus YLR039C, strain RIC1, active compounds read low
[17] = S. cerevisiae deletion strains, locus YLR058C, strain SHM2 (second series), active compounds read low
[18] = S. cerevisiae deletion strains, locus YLR085C, strain ARP6, active compounds read low
[19] = S. cerevisiae deletion strains, locus YLR262C, strain YPT6, active compounds read low
[20] = S. cerevisiae deletion strains, locus YML094W, strain GIM5, active compounds read low
[21] = S. cerevisiae deletion strains, locus YMR219W, strain ESC1, active compounds read low
[22] = S. cerevisiae deletion strains, locus YMR263W, strain SAP30, active compounds read low
[23] = S. cerevisiae deletion strains, locus YNL298W, strain CLA4 (second series), active compounds read low
[24] = S. cerevisiae deletion strains, locus YNR030W, strain Alg12, active compounds read low
[25] = S. cerevisiae deletion strains, locus YOL006C, strain TOP1, active compounds read low
[26] = S. cerevisiae deletion strains, locus YPL055C, strain LGE1, active compounds read low
[27] = S. cerevisiae deletion strains, locus YPL241C, strain CIN2, active compounds read low
[28] = S. cerevisiae deletion strains, locus YPR135W, strain CTF4, active compounds read low
[29] = S. cerevisiae deletion strains, locus YGR229C, strain SMI1, active compounds read low
[30] = S. cerevisiae deletion strains, locus YJL187C, strain SWE1, active compounds read low

Measured: normalized growth

N=C(N)SCCc1cccc(CCSC(=N)N)c1
inactive: [1] 0.957 | S. cerevisiae deletion strains, locus YAL040C, strain CLN3, active compounds read low 1.05 | S. cerevisiae deletion strains, locus YCL061C, strain MRC1 (second series), active compounds read low 0.984 | S. cerevisiae deletion strains, locus YDR363W, strain ESC2, active compounds read low 0.997 | S. cerevisiae deletion strains, locus YER002W, strain NOP16, active compounds read low 1.02 | [2] 0.992 | [3] 1.01 | [4] 1.16 | S. cerevisiae deletion strains, locus YNL175C, strain NOP13, active compounds read low 1.02 | S. cerevisiae deletion strains, locus YNL197C, strain WHI3, active compounds read low 0.981 | S. cerevisiae deletion strains, locus YNL224C, strain SQS1, active compounds read low 1.05 | [5] 0.975 | S. cerevisiae deletion strains, locus YOR083W, strain WHI5 (second series), active compounds read low 0.963

Cc1ccc(CSC(=N)N)cc1
active: [24] 0.0939 | [27] 0.149
inactive: [1] 1.01 | [6] 0.994 | [7] 1.01 | [8] 0.994 | S. cerevisiae deletion strains, locus YDL134C, strain PPH21, active compounds read low 1 | [9] 0.998 | [10] 0.976 | [2] 1.02 | [11] 0.995 | [12] 0.988 | [13] 1 | [14] 0.973 | [15] 1.01 | [16] 1.01 | [17] 1.01 | [18] 1.01 | [19] 1 | [20] 0.977 | [21] 1 | [22] 1.01 | [4] 0.999 | [23] 1 | [5] 0.995 | [25] 1.03 | [26] 1.01 | [28] 1.01 | S. cerevisiae strains, strain wild type, active compounds read low 1.01

Cc1ccc(CS/C(N)=N\N)cc1
inactive: [1] 0.993 | [6] 0.996 | [7] 0.98 | [8] 0.97 | [9] 0.95 | [10] 1 | [2] 1 | [29] 0.978 | [11] 0.836 | [12] 0.983 | [30] 0.995 | [13] 0.978 | [14] 1.02 | [15] 0.982 | [16] 0.846 | [17] 0.99 | [18] 0.952 | [19] 0.889 | [20] 1.01 | [21] 0.989 | [22] 0.976 | [3] 1.05 | [4] 0.979 | [23] 0.963 | [5] 0.999 | [24] 0.976 | [25] 0.854 | [26] 0.967 | [27] 0.969 | [28] 0.907

CC1(C)CCC(C(C)(C)O)CC1
inactive: [1] 0.988 | [6] 1.01 | [7] 0.999 | [8] 1 | [9] 0.985 | [10] 1.03 | [2] 1.02 | [29] 0.991 | [11] 1.02 | [12] 1.02 | [13] 0.988 | [14] 1 | [15] 0.992 | [16] 0.978 | [17] 0.995 | [18] 1.04 | [19] 0.939 | [20] 1.04 | [21] 0.998 | [22] 1.01 | S. cerevisiae deletion strains, locus YNL128W, strain TEP1, active compounds read low 0.99 | [4] 1.01 | [23] 0.994 | [5] 0.994 | [24] 1.01 | [25] 0.984 | [26] 1.01 | [27] 1.04 | [28] 0.989
active: [30] 0.838

From PubChem BioAssay AID1159580 (chemical genetic matrix, 2015)
